# This is a sample that favours compounds with a hit; in the whole collection about 0.84% have one here.
# SRC2 TRFRET art = flags TR-FRET format artefacts in PPARgamma SRC-2 recruitment agonist screen | TR-FRET artefact counter-screen; active compounds read high | TR-FRET ratio at 8 µM | 200,000 tested, 0.4% active | AID 1049; in the data active = TR-FRET ratio above about 2000
# PPARg SRC2 recr = PPARgamma-driven SRC-2 recruitment agonism; PPARgamma LBD-SRC-2 recruitment, biochemical; activation, % at 8 µM; 200,000 tested, 0.34% active;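 also: 0% = vehicle and 100% = reference agonist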
# Target sequence (P37231 whole entry, looked up, the tested form may be a part): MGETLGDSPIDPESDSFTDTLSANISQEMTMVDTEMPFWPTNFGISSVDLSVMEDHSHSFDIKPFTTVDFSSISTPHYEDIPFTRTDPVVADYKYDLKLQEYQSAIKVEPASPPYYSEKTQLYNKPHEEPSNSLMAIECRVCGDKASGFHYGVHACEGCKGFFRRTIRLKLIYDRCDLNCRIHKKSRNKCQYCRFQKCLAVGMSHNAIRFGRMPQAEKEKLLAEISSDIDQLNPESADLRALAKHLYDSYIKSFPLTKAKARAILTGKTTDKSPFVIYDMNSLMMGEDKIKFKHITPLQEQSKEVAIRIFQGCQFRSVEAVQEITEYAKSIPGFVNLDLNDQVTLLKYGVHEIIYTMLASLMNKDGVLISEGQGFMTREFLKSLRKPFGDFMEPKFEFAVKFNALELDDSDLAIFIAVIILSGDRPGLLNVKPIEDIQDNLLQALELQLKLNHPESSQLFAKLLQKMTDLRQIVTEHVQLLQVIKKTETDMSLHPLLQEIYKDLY
# SRC3 TRFRET art = TR-FRET artefact, counter-screen to PPARgamma/SRC-3 agonist assay. 99,000 tested, 0.39% active. AID 1048. PPARgamma/SRC-3 format; active compounds read high. TR-FRET ratio at 8 µM; in the data active = TR-FRET ratio above about 2000
# PPARg SRC3 recr = PPARgamma-driven SRC-3 recruitment agonism; P37231; biochemical PPARgamma/SRC-3 coactivator recruitment assay; activation, % at 8 µM; 200,000 tested, 0.26% active; AID 731; in the data active = activation above about 23%;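 also: 0% = DMSO and 100% = reference agonist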
# SRC1 TRFRET art = flags TR-FRET format artefacts in PPARgamma SRC-1 recruitment agonist screen | TR-FRET detection artefact counter-screen, emission ratio; active compounds read high | TR-FRET ratio at 8 µM | 99,000 tested, 0.34% active | AID 1051; in the data active = TR-FRET ratio above about 2300
# PPARg SRC-1 ag = PPARgamma-driven SRC-1 recruitment agonism; PPARgamma-SRC-1 coactivator recruitment biochemical assay; 200,000 tested, 0.41% active; activation, % at 8 µM; in the data active = activation above about 19%;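 also: 0% = DMSO and 100% = reference agonist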
# PPARg SRC2 conf = confirmation of agonists of SRC-2 recruitment by human PPARgamma. 790 tested, 52% active. activation, % at 8 µM. biochemical SRC-2 recruitment by PPARgamma. shares compounds with PPARg SRC3 recr;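 also: 0% = vehicle alone and 100% = reference agonist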
# PPARg SRC1 conf = human PPARgamma SRC-1 recruitment agonism, confirmation | shares compounds with PPARg SRC3 recr | PPARgamma–SRC-1 coactivator recruitment biochemical assay | 790 tested, 43% active | AID 1300 | activation, % at 8 µM; in the data active = activation above about 20%;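 also: 0% = vehicle wells and 100% = reference agonist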
# PPARg SRC3 ag = confirmation of agonists of SRC-3 recruitment by human PPARgamma | shares compounds with PPARg SRC3 recr | biochemical PPARgamma-SRC-3 coactivator recruitment, agonist mode | activation, % at 8 µM | 790 tested, 29% active; in the data active = activation above about 24%;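 also: 0% = vehicle wells and 100% = reference agonist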
# Active calls of the source: *; . = no result shown. Rule as the data show it, unless noted: active = activation above about 22%; inactive = the rest.
SMILES,SRC2 TRFRET art,PPARg SRC2 recr,SRC3 TRFRET art,PPARg SRC3 recr,SRC1 TRFRET art,PPARg SRC-1 ag,PPARg SRC2 conf,PPARg SRC1 conf,PPARg SRC3 ag
O=C(Nn1c(-c2ccccc2)nc2ccccc2c1=O)c1ccco1,1556,5,.,3,.,8,.,.,.
CC(=O)c1cccc(NC(=O)c2cc3ccccn3n2)c1,1832,24*,.,4,.,6,.,.,.
CCN(CC)S(=O)(=O)c1ccc(N2CCOCC2)c(NC(=O)c2c3c(nc4ccccc24)CCC3)c1,1478,5,1765,6,2089,-2,.,.,.
COc1ccc(C2C(C(=O)c3cccs3)=C(O)C(=O)N2c2nncs2)cc1 (stereo unspecified),1901,13,.,26*,.,27*,24*,19,14
O=C(c1cc(-c2cccs2)nc2ccccc12)N1CCN(c2ccccc2)CC1,1793,6,1579,2,2136,5,.,.,.
COc1cccc(NC(=O)COC(=O)c2ccc(F)cc2F)c1,1356,-1,1348,0,1458,-6,.,.,.
CC(=O)N/C(=C\c1ccccc1)C(=O)Nc1ccccc1C,1603,11,1776,3,2214,6,.,.,.
Oc1c(Br)cc(C=Nc2ccc3nc(-c4ccccc4)[nH]c3c2)c(O)c1Br,1907,12,1961,12,1998,22*,15,15,9
COc1ccc(-n2c(-c3ccco3)n[nH]c2=S)cc1,1858,14,.,21,.,22*,20,11,13
CC(=O)c1cccc(NC(=O)COc2ccccc2C(=O)c2cc(C#N)c(=O)n(C3CCCCC3)c2)c1,1658,2,1952,1,1806,0,.,.,.
CC(C(=O)OCC(=O)Nc1cccc(S(=O)(=O)N2CCOCC2)c1)N1C(=O)c2ccccc2C1=O (stereo unspecified),1687,2,1715,0,1971,9,.,.,.
Fc1ccc(Br)cc1C1C=C(c2ccc(Br)s2)Nc2ncnn21 (stereo unspecified),2711*,51*,3060*,32*,3232*,46*,54*,35*,39*
O=C(O)COc1ccc2nsnc2c1Cl,2267*,37*,.,50*,.,38*,46*,42*,27*
CC(C)N(C(=O)Cn1cc(SCC(=O)NCC2CCCO2)c2ccccc21)C(C)C (stereo unspecified),1473,1,1645,2,1859,1,.,.,.
O=c1c2cn[nH]c2nc(SCc2ccccc2F)n1-c1ccc(Br)cc1,1610,-1,1579,3,1760,7,.,.,.
Cc1cccc(N(CC(=O)N2CCOCC2)S(C)(=O)=O)c1C,1639,13,.,16,.,13,.,.,.
CC(Sc1nc(N2CCCCC2)c2c(c1C#N)CCCC2)C(=O)O (stereo unspecified),1908,30*,.,18,.,19*,25*,16,16
S=C(Nc1ccc2nsnc2c1)N1CCCCC1,1710,22*,1795,9,2191,17,21,18,14
CCN(CC)CCCN1C(=O)C(O)=C(C(=O)c2cc3ccccc3o2)C1c1ccccn1 (stereo unspecified),2586*,48*,.,62*,.,43*,40*,30*,27*
O=C(O)c1ccc(N2CC3CC(C2)c2cccc(=O)n2C3)c(NS(=O)(=O)c2cccc(C(F)(F)F)c2)c1 (stereo unspecified),1578,2,1516,-1,1772,-5,.,.,.
COc1cc(-c2nc3ccccc3s2)ccc1O,2089*,30*,.,31*,.,23*,30*,33*,23
O=C(CSc1ncnc2c1oc1ccccc12)c1cccs1,2091*,30*,.,69*,.,52*,38*,25*,23
N#C/C(=C\c1ccc(N2CCCCC2)o1)C(N)=O,1938,15,1746,11,2106,21*,-2,3,0
CSc1ccccc1-c1nnc(-c2ccccc2)o1,1741,0,.,9,.,0,.,.,.
COC1Cc2ccccc2N(C(=O)N2CCN(CCO)CC2)c2ccccc21 (stereo unspecified),1731,9,.,1,.,19*,1,-1,0
SMILES,SRC2 TRFRET art,PPARg SRC2 recr,SRC3 TRFRET art,PPARg SRC3 recr,SRC1 TRFRET art,PPARg SRC-1 ag,PPARg SRC2 conf,PPARg SRC1 conf,PPARg SRC3 ag
C[C@H](NS(=O)(=O)c1ccccc1F)C(=O)OCC(=O)N1CCc2ccccc21,1383,2,.,0,.,-1,.,.,.
N#CC1=C2SCN(c3ccccc3)CN2C(=O)CC1c1c(Cl)cccc1Cl (stereo unspecified),1514,2,.,6,.,-4,.,.,.
COc1ccc(N2C(=O)c3ccccc3NC2c2ccc(OC)c(COc3ccccn3)c2)cc1 (stereo unspecified),1704,-2,1598,0,2104,-3,.,.,.
O=C(CN1CCCC(O)C1)N1c2ccccc2Sc2ccc(C(F)(F)F)cc21 (stereo unspecified),1597,3,.,8,.,10,.,.,.
S=c1[nH]ncn2c1cc1oc3ccccc3c12,2319*,37*,2852*,28*,2955*,31*,5,-2,4
COc1cc(C2C(C(C)=O)=C(O)C(=O)N2CCc2c[nH]c3ccccc23)ccc1O (stereo unspecified),1653,5,.,9,.,19*,0,0,3
COc1ccc(CCn2c(-c3ccc(Cl)cc3)n[nH]c2=S)cc1OC,1399,5,1596,8,1922,4,.,.,.
CCOCc1nnc(NC(=O)c2cc(OC)c(OC)c(OC)c2)s1,1397,0,1632,1,1597,-5,.,.,.
N#Cc1c(-c2ccccc2)nc2n(c1=O)CCS2,1485,3,.,4,.,-4,.,.,.
O=C(N=Nc1c(O)n(Cc2ccccc2)c2ccccc12)c1ccc(O)cc1,1573,9,1586,5,2013,-2,.,.,.
CC(=O)Oc1cc2cccc(OC(C)=O)c(=O)c2c(OC(C)=O)c1OC(C)=O,1830,17,1773,10,1973,11,8,7,4
CSc1cc(-c2ccc(Cl)cc2)[nH]c(=O)c1C#N,1403,-5,1471,-2,1498,3,.,.,.
COCCCNC(=O)CSc1c2c(nc3ccc(Cl)cc13)CCCC2,1928,28*,2277*,19,2727*,31*,19,13,11
O=C(O)c1cc(-c2ccc3c(c2)OCO3)nc2ccc(Br)cc12,2330*,31*,2538*,23*,2873*,33*,9,1,8
COc1ccc(C2=NN(C(N)=S)C(c3ccccc3)C2)cc1 (stereo unspecified),2602*,53*,3054*,29*,3172*,57*,59*,48*,41*
CCCCc1cc(=O)oc2cc(O)cc(O)c12,2054*,20,2006,13,2687*,28*,13,9,11
Cc1ccc(C(=O)C2=C(O)C(=O)N(c3ncccn3)C2c2ccc(Cl)cc2)o1 (stereo unspecified),2243*,38*,.,43*,.,28*,28*,21*,22
COc1cc(C(=O)NCc2ccc3c(c2)OCO3)ccc1OCc1c(C)noc1C,1774,25*,.,20,.,5,-1,0,-2

# Bioassay records as filed in PubChem BioAssay.
